{"source": "PubChem BioAssay (NCATS)", "note": "Inconclusive results are not listed. Where a call stands in place of a potency, no number is given. Active and inactive are the calls of the source. The call rests on the fitted dose curve; in most records, active means well fitted inhibition curve with a large enough effect; inconclusive means small, poorly fitted or top-dose-only effect; inactive means no such curve, though single readings can be large or run the other way.", "data": [{"target": "Retinaldehyde dehydrogenase 3 (Homo sapiens) (UniProt P47895)", "experiment": "qHTS for Inhibitors of the Aldehyde Dehydrogenase Family (ALDH1A3) Primary screen (AID 2061315)", "conditions": "ALDH inhibition qHTS; series mostly up to 56 µM", "values": [{"smiles": "Cc1ccc(OCCn2c(CCNC(=O)C3CCCC3)nc3ccccc32)cc1", "Potency": "inactive"}, {"smiles": "CCCCNc1nc(C)nc2c1nc(-c1ccccc1)n2CCN1CCCC1", "Potency": "inactive"}, {"smiles": "Cc1cnc(-c2ccccc2C(C)C)nc1NCC1CCN(C2COC2)CC1", "Potency": "inactive"}, {"smiles": "Cc1cc(C)n2ncc(C(=O)Nc3ccncc3)c2n1", "Potency": "inactive"}, {"smiles": "CN(C(=O)c1cn2c(-c3ccc(C(F)(F)F)cc3)cnc2cn1)c1ccc(C#N)cc1", "Potency": "inactive"}, {"smiles": "Clc1cccc(CSc2nc3ncc(Br)cc3[nH]2)c1", "Potency": "inactive"}, {"smiles": "FC(F)(F)c1ccccc1-c1nc(NCc2ccc(-c3ccc4c(c3)OCO4)cc2)c2ccccc2n1", "Potency": "inactive"}, {"smiles": "Cc1ccc(S(=O)(=O)Nc2cc(C(=O)Nc3nc(-c4ccccc4)cs3)ccn2)cc1", "Potency": "inactive"}, {"smiles": "CCCn1c(C)nc2c(NCCCN3CCCCC3C)nc(C)nc21", "note": "(configuration not stated)", "Potency": "inactive"}, {"smiles": "Oc1ccc(CCc2ccccc2)c2cccnc12", "Potency": "inactive"}, {"smiles": "Cc1ccc(NC(=O)Nc2nnc(-c3ccncc3)s2)cc1C", "Potency": "inactive"}, {"smiles": "N#Cc1cc(-c2nc(Nc3ccc(F)c(F)c3)c3ccccc3n2)ccn1", "Potency": "inactive"}, {"smiles": "Cc1cc2c(s1)c1cnn(Cc3ccc(Cl)cc3)c(=O)c1n2C", "Potency": "inactive"}, {"smiles": "COc1ccc(OC)c(C2=Nn3c(nnc3-c3ccccc3O)SC2)c1", "Potency": "inactive"}, {"smiles": "Cc1ccc(OCCn2c(CCNC(=O)Cc3ccccc3)nc3ccccc32)cc1", "Potency": "inactive"}, {"smiles": "CC(C)(C)c1ccc(-c2ccc(=O)n(CC(=O)NCCc3ccccc3)n2)cc1", "Potency": "inactive"}, {"smiles": "Cc1cc2c(s1)c1cnn(Cc3ccc(C(C)(C)C)cc3)c(=O)c1n2C", "Potency": "inactive"}, {"smiles": "Nc1ccc(-c2ccc(NC(=O)c3cccs3)cn2)cc1", "Potency": "inactive"}, {"smiles": "O=C(CNC(=O)c1ccccc1)OC(C(=O)Nc1cc([N+](=O)[O-])ccc1F)c1ccccc1", "note": "(configuration not stated)", "Potency": "inactive"}, {"smiles": "O=S(=O)(Nc1ccc2ccccc2c1)c1ccc(NCc2cccc(Cl)c2O)cc1", "Potency": "inactive"}, {"smiles": "Cc1cc(NCc2ccc(NC(=O)Cc3ccc(Cl)c(Cl)c3)cc2)no1", "Potency": "inactive"}, {"smiles": "COc1cccc(-c2ccc(=O)n(CC(=O)NCCc3ccccc3)n2)c1", "Potency": "inactive"}]}]}
